From PubChem BioAssay
Only some compounds are listed: those with a hit (about 4% of all), similar ones and a draw of the others.
Shn3 3UTR inh: reduces Shn3 3'UTR luciferase signal in osteoblasts; inhibition, % at 12.5 µM; 360,000 compounds, 0.52% hits; Clone20 osteoblast Shn3 3'UTR firefly luciferase, 24 h; AID 588674;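 active = mean inhibition of at least 75% with every replicate also reaching 75%; inconclusive = mean inhibition at least 75% but some replicate below; inactive = mean inhibition below 75%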
Beta apoptosis: beta cell apoptosis inhibition | INS-1E cytokine-induced death, ATP luminescence, 48 h; percent of positive-control rescue, neutral wells zero | 300,000 compounds, 0.8% hits | protection from apoptosis, % (concentration not given with the values);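 active = Every replicate reaches about 75%, or at least half do and their mean reaches it too, limit read from the data; inconclusive = At least half of replicates reach the limit but their mean does not; inactive = Under half of replicates reach the limit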;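 note: higher means more ATP so stronger rescue from cytokine killing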
Gli-Sufu block: Gli-Sufu pathway antagonism; inhibition, % at 5 µM; Sufu-KO-LIGHT fibroblasts, Gli luciferase reporter luminescence; AID 588413; 340,000 compounds, 0.74% hits;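 active = inhibition above about 55%, limit read from the data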
PAX8 inh HTS: inhibitors of PAX8 transcriptional activity in RMG-I cells | RMG-I TPO-luciferase reporter, SteadyGlo, 24 h | inhibition, % at 12.6 µM | 360,000 compounds, 1.2% hits;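 active = mean replicate inhibition at least 60% with every replicate also reaching 60%; inconclusive = only one of the two criteria is met; inactive = mean below 60% and not all replicates reaching 60%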;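 note: luciferase light reporting Pax8 driven TPO promoter activity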
CSC inhib: cancer stem cell inhibition | cancer stem cell-like cells viability, luminescence | inhibition, % at 7.5 µM | 300,000 compounds, 1.1% hits | AID 2717; in the data active = inhibition above about 75%; inconclusive = no clear call, values can overlap the other calls; tested in HMLE shEcad cells
Mdm2-MdmX inh: disrupts the human Mdm2-MdmX interaction. 330,000 compounds, 3% hits. SaOS-2 split-luciferase Mdm2/MdmX complementation, luminescence. inhibition, % at 8 µM;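 active = inhibition of at least 50% at 8 µM in the primary screen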
Target sequence (O15151 whole entry, looked up): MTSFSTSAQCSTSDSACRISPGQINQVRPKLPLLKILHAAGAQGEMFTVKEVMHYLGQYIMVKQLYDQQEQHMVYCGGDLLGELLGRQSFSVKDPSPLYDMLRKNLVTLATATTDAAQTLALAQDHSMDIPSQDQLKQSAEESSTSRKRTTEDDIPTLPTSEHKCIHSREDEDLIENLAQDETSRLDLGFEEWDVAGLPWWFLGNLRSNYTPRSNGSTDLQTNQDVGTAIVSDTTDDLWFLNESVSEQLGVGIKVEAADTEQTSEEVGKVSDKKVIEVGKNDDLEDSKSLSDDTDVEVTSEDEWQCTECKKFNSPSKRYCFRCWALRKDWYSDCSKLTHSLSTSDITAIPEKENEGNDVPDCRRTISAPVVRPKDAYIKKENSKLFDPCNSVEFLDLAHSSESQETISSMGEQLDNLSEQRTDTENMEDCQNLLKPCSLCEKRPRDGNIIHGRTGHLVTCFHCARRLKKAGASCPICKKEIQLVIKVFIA
Target sequence (Q00987 whole entry, looked up): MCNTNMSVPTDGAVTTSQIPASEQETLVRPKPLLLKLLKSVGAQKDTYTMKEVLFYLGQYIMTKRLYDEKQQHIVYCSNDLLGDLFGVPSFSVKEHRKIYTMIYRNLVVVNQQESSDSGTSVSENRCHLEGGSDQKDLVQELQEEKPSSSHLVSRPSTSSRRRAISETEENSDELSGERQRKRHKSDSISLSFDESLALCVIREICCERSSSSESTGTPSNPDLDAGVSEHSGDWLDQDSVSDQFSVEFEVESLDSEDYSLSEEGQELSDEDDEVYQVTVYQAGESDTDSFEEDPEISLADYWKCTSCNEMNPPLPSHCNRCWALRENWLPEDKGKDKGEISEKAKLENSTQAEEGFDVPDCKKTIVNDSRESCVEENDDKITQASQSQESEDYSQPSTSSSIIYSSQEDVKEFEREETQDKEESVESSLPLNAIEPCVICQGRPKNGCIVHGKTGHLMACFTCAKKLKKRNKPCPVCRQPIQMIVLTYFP
Mdm2-MdmX conf: confirmation of human Mdm2/MdmX interaction inhibitors. shares compounds with Mdm2-MdmX inh. Mdm2-MdmX binding, luminescent assay. inhibition, % at 8 µM. 10,000 compounds, 55% hits. AID 489028; in the data active = inhibition above about 40%
Full FLuc ctr: full-length luciferase inhibition in Mdm2/MdmX counter-screen | shares compounds with Mdm2-MdmX inh | SaOS-2 full-length luciferase counterscreen, luminescence | inhibition, % at 8 µM | 6,200 compounds, 77% hits | AID 504607;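 active = mean inhibition at 8 µM reaching about 37%, which flags the compound as non-specific, limit read from the data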;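 note: p53-null SaOS-2 cells with luciferase driven by a doxycycline-inducible promoter; compound on cells about two nights before reading with doxycycline added after day one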
A number is an active result; n = inactive; u = inconclusive; x = no result given.

SMILES | Shn3 3UTR inh | Beta apoptosis | Gli-Sufu block | PAX8 inh HTS | CSC inhib | Mdm2-MdmX inh | Mdm2-MdmX conf | Full FLuc ctr
c1ccc(CN2CCC(Nc3nc(-c4ccccc4)nc4ccccc34)CC2)cc1 | n | n | n | x | 139.0 | 83.1 | n | 84.9
CC(C)NC(=O)N(C)C[C@H]1Oc2ccc(NC(=O)Nc3ccc(C(F)(F)F)cc3)cc2C(=O)N([C@@H](C)CO)C[C@H]1C | x | x | x | n | x | x | x | x
CCOC(=O)c1c(NC(=O)c2cccs2)sc2c1CCN(C(=O)OCC)C2 | n | n | n | x | n | 65 | n | x
C[C@@H]1CN([C@H](C)CO)C(=O)c2cc(NC(=O)NC3CCCCC3)ccc2O[C@@H](C)CCCCO[C@@H]1CN(C)S(=O)(=O)c1ccc(F)cc1 | x | x | x | n | x | x | x | x
CN(C)CC(=O)Nc1ccc2c(c1)[C@@H]1C[C@@H](CC(=O)N3CCc4ccccc4C3)O[C@H](CO)[C@@H]1O2 | x | x | x | n | x | x | x | x
Cn1nc(-c2ccc(Cl)cc2)nc2c(=O)n(C)c(=O)nc1-2 | 117.7 | 99.4 | x | x | 118.5 | 82.6 | 79.6 | n
C[C@@H]1CCCCO[C@@H](CN(C)Cc2ccc(Cl)c(Cl)c2)[C@@H](C)CN([C@H](C)CO)C(=O)c2cc(NS(C)(=O)=O)ccc2O1 | x | x | x | n | x | x | x | x
CC(C)N(CC(=O)Nc1ccc(Cl)cc1C(F)(F)F)C(=O)CCl | n | n | n | 92 | n | 63 | n | x
COc1ccc(C(NC(=O)c2cc(OC)ccc2OC)c2ccccc2)cc1 (stereo not drawn) | n | n | n | n | n | n | x | x
CCOc1cc(CNCCc2ccc(S(N)(=O)=O)cc2)cc(Cl)c1OCc1ccccc1 | n | n | n | x | n | 67 | n | 53
CN(C)C(=O)C[C@H]1CC[C@H](NC(=O)C2CCOCC2)[C@@H](CO)O1 | x | x | x | n | x | x | x | x
CC(=O)N1CC(=O)N2[C@@H](CO)[C@H](c3ccc(-c4ccc(C(=O)N(C)C)cc4)cc3)[C@@H]2C1 | x | x | x | n | x | x | x | x
O=c1c(C(c2nnnn2C2CCCCC2)N2CCCCC2)coc2ccc(Cl)cc12 (stereo not drawn) | n | n | n | n | n | 53 | n | x
CCOC(=O)c1c(NC(=O)/C=C/C(=O)O)sc(C)c1-c1ccc(C(C)(C)C)cc1 | n | 79.4 | n | n | 109.2 | 86.9 | 79.8 | 56.4
CNC[C@@H]1Oc2ccc(NC(=O)Nc3ccc(C(F)(F)F)cc3)cc2CC(=O)N([C@H](C)CO)C[C@H]1C | x | x | x | n | x | x | x | x
Cc1ccc(-c2cc(C(=O)N3CC4(C)CC3CC(C)(C)C4)no2)cc1 (stereo not drawn) | n | n | n | x | n | n | x | x
Cc1ccc(S(=O)(=O)N2C[C@@H]3[C@H]4CC[C@H](C4)[C@@H]3[C@@H](C)[C@@H]2c2ccn(Cc3ccccc3)c2)cc1 | n | x | n | n | x | 50 | n | x
O=C(Nc1nc2ccccc2s1)Nc1ccc([N+](=O)[O-])cc1Cl | x | n | x | x | n | n | x | x
NC(N)=N/N=C/c1ccc(OCc2ccccc2)cc1 | n | 82 | n | x | n | 55 | n | x
Cc1ccc(S(=O)(=O)N(C)C[C@@H]2Oc3ccc(NC(=O)CCC(F)(F)F)cc3CC(=O)N([C@H](C)CO)C[C@@H]2C)cc1 | x | x | x | n | x | x | x | x
N#Cc1c(-c2cccs2)cc(-c2cccnc2)nc1N | n | n | n | n | n | n | x | x
CC1CCCCN1S(=O)(=O)c1ccc(S(=O)(=O)N2CCN(c3ccccc3)CC2)cc1 (stereo not drawn) | n | n | n | x | n | 57 | n | x
COC(=O)C1=C(C)N(Cc2ccccc2)C(=NCc2ccccc2)N[C@H]1c1cccc(F)c1 | n | n | n | n | n | 74 | n | 47
O=C(Nc1ccc2oc(-c3ccncc3)nc2c1)c1ccc([N+](=O)[O-])o1 | u | n | n | n | x | 56 | 44 | 45
O=[N+]([O-])c1c(Nc2ccccc2O)cc(Cl)c2nonc12 | 97 | n | n | 91 | n | 95 | 100 | 54
COc1ccc(S(=O)(=O)Nc2ccc3c(c2)C(=O)N([C@H](C)CO)C[C@H](C)[C@H](CN(C)Cc2ccncc2)OCCCC[C@H](C)O3)cc1 | x | x | x | n | x | x | x | x
CC(=O)c1c(C)[nH]c(C(=O)Nc2cc(S(=O)(=O)N3CCCCC3)ccc2C)c1C | n | n | x | n | x | n | x | x
COC(=O)C1=C(C)N(Cc2ccccc2)C(=NCc2cc(OC)c(OC)c(OC)c2)N[C@H]1c1ccc(Br)cc1 | n | n | n | x | n | 69 | n | x
O=C(N/N=C/c1c[nH]c2ccccc12)c1cc(-c2ccc3ccccc3c2)n[nH]1 | n | n | n | n | n | 54.5 | 52.1 | 87.0
C[C@@H]1CCCCO[C@H](CN(C)C(=O)Nc2ccc(F)cc2)[C@@H](C)CN([C@@H](C)CO)C(=O)c2cc(N(C)C)ccc2O1 | x | x | x | n | x | x | x | x
